Test results reported in the supplement of paper PMC10849652.
The full data set covers some 7,900 targets. This sample favours those with a hit. About 0.6% of all pairs of compound and target were hits.

Each target was assayed with c1cc(OCCN2CCCCC2)cc(-c2n[nH]c3ccc(-c4nnc[nH]4)cc23)c1 (assay: log2 fold change, soluble protein after heating vs DMSO (PISA); higher = thermal stabilisation; K562 cells, 10 uM, 30 min; active = over 0.2 and 3.5 SD of the protein, either way, in both replicates (recomputed)).
Method in brief: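 Thermal stability values are relative to control samples and come from duplicates. They are expressed as log2 fold changes. For measurement, K562 cells (2×10^6 cells/mL) received 10 μM compound for 30 min, and aliquots were heated for 3 min over 48°C-58°C, pooled, and extracted at 4°C in PBS with 0.5% NP-40. Soluble protein, the supernatant after 21,000xg for 90 min, was quantified by TMTpro 16plex LC-MS/MS with equalised channel sums.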

Sequence of UniProt Q9BZI7 (Q9BZI7 whole entry, looked up): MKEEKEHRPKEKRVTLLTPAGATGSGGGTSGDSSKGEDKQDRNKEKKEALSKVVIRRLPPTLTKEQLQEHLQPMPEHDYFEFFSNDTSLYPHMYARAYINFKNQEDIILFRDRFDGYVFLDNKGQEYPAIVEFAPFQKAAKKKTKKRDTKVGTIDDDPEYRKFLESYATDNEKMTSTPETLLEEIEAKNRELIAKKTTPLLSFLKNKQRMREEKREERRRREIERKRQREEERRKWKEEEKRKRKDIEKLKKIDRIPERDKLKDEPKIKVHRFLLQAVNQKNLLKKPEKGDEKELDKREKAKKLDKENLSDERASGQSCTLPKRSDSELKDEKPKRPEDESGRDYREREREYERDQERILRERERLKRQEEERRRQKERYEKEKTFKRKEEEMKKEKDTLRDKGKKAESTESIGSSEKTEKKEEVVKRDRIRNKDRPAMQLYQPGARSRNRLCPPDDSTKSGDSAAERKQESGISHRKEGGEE
Sequence of UniProt Q16763 (Q16763 whole entry, looked up): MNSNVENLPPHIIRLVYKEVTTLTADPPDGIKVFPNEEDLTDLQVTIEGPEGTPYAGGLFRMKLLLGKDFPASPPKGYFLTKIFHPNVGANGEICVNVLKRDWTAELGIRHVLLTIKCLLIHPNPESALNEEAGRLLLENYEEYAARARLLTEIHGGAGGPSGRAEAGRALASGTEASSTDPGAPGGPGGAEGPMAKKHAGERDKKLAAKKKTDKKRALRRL
Sequence of UniProt Q96JG6 (Q96JG6 whole entry, looked up): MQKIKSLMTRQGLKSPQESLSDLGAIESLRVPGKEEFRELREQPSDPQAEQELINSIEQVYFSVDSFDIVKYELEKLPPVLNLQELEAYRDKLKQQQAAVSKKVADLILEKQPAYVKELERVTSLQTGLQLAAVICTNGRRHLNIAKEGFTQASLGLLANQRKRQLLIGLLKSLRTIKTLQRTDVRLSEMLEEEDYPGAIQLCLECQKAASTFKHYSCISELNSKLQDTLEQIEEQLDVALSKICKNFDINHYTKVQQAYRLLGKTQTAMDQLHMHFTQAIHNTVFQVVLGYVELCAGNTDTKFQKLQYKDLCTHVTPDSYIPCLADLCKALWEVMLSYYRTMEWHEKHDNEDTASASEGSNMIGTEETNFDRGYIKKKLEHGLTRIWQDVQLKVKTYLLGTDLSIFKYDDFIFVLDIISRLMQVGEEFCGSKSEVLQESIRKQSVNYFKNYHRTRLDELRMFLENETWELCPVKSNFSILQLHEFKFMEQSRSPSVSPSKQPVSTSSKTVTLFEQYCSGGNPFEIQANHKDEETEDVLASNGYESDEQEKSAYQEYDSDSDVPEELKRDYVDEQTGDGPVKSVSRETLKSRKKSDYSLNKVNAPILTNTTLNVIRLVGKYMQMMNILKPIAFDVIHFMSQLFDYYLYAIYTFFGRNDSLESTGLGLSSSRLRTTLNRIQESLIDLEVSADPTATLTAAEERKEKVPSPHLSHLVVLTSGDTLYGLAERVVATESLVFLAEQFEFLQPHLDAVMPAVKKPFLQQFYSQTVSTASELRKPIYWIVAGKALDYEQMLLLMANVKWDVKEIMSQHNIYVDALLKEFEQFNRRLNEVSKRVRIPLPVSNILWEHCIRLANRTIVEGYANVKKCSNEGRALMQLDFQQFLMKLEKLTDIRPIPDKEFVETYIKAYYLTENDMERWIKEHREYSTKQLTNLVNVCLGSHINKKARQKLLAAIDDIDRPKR
Sequence of UniProt P13010 (P13010 whole entry, looked up): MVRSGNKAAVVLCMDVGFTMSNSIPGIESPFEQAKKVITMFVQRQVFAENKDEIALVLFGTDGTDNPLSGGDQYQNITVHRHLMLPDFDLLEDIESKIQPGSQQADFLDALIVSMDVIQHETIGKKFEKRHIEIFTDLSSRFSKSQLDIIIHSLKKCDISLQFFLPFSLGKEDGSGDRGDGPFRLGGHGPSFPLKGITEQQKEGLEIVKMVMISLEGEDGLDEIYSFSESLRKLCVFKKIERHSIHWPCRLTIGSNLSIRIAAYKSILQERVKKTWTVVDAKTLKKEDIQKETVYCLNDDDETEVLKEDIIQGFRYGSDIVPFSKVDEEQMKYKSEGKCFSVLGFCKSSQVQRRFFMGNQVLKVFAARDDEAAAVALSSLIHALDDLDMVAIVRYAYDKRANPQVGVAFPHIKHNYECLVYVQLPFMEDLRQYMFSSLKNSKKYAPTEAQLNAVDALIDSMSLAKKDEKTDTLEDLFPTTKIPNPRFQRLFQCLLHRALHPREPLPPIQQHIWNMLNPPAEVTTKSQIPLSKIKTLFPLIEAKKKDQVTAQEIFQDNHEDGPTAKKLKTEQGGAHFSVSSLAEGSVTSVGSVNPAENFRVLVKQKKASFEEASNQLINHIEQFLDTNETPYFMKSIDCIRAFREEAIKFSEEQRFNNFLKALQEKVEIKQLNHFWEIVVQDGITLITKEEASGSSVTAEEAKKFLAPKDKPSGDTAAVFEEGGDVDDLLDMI
Sequence of UniProt Q92973 (Q92973 whole entry, looked up): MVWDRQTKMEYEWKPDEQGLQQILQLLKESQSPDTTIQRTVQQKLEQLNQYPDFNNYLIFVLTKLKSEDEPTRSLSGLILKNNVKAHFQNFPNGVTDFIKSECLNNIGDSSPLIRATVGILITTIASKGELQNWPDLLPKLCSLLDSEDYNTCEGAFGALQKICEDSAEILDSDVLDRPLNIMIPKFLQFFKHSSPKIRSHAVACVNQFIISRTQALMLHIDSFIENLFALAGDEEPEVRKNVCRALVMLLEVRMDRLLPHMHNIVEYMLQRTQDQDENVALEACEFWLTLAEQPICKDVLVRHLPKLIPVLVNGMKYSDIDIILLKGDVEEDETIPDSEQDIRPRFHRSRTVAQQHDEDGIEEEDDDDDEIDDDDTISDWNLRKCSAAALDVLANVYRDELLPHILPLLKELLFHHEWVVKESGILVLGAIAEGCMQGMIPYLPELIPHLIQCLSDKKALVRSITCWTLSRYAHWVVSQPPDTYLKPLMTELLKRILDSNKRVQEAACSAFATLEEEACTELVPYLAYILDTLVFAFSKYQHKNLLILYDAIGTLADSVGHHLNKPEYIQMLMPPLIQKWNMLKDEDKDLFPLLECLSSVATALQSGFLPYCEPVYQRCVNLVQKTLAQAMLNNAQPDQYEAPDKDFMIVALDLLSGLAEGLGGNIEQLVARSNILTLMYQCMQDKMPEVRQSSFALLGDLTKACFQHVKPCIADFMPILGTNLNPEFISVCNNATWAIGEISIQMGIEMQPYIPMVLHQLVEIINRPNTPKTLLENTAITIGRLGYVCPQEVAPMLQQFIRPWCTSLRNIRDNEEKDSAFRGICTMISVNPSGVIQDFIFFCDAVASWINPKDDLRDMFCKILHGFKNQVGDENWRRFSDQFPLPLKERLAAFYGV
Sequence of UniProt Q9UGM6 (Q9UGM6 whole entry, looked up): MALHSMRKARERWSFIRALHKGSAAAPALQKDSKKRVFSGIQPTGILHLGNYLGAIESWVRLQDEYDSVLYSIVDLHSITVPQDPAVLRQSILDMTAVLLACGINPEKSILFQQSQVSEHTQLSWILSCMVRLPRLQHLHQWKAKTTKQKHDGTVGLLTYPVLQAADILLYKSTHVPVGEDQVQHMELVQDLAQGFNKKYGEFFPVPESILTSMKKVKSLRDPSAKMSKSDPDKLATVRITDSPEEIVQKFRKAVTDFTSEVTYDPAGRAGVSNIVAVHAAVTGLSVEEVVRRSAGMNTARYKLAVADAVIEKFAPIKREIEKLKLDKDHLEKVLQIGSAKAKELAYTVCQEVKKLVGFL
Sequence of UniProt Q9P0T7 (Q9P0T7 whole entry, looked up): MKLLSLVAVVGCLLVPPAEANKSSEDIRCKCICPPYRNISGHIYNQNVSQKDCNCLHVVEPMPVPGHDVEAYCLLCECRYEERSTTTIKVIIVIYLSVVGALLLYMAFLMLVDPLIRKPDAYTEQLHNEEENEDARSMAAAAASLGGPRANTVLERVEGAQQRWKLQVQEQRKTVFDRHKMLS
Sequence of UniProt Q99816 (Q99816 whole entry, looked up): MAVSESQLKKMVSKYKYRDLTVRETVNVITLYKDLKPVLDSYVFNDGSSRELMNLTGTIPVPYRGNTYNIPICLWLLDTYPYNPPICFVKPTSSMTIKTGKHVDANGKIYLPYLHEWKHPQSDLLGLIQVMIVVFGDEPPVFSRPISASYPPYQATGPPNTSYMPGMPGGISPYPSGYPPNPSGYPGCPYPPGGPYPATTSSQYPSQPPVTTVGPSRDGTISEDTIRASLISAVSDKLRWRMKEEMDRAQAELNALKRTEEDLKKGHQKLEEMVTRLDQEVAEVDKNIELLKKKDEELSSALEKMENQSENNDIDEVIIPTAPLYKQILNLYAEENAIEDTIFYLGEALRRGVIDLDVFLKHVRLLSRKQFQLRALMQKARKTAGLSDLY
Sequence of UniProt Q01081 (Q01081 whole entry, looked up): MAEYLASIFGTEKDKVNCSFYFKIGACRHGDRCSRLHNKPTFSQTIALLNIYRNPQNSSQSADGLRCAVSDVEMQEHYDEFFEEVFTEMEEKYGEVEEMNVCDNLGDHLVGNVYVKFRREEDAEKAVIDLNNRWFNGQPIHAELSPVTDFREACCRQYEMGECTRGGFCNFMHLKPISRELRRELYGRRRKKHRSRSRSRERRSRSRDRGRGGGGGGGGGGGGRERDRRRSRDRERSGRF
Sequence of UniProt Q8TBZ6 (Q8TBZ6 whole entry, looked up): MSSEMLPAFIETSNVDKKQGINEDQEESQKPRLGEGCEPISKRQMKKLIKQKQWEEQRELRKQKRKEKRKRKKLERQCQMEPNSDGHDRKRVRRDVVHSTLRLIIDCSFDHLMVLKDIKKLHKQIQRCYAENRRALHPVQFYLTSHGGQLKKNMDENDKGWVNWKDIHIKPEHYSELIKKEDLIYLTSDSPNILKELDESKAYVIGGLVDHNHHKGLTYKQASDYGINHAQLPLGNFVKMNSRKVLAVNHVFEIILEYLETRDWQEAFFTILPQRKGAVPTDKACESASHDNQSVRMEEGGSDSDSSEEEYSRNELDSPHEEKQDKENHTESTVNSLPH

log2 fold change, inactive:
VRK1 (UniProt Q99986) 0.063, UBE2S (UniProt Q16763) -0.032, XRCC5 (UniProt P13010) -0.041, TMEM9 (UniProt Q9P0T7) 0.065, TRMT10A (UniProt Q8TBZ6) -0.02, TNPO1 (UniProt Q92973) -0.066, WARS2 (UniProt Q9UGM6) -0.023, VPS53 isoform 4 (UniProt Q5VIR6) -0.02, TSG101 (UniProt Q99816) 0.025, U2AF1 isoform 2 (UniProt Q01081) -0.093, UPF3B (UniProt Q9BZI7) -0.278, VPS50 (UniProt Q96JG6) 0.003, TTC38 (UniProt Q5R3I4) 0.313
